# Assay results: article PMC7862700, “An all-to-all approach to the identification of sequence-specific readers for epigenetic DNA modifications on cytosine”
# Legend:
# Test in all cases: DAPPL (digital affinity profiling via proximity ligation, sequencing); 10 mM Tris-HCl pH 7.5, 50 mM NaCl, 1 mM DTT, 4% glycerol, room temperature, 30 min; GST-TFs on glutathione beads, 16-mer random dsDNA library, 0.1% formaldehyde crosslink after washing; high values mean tight binding
# Settings in all cases: protein: recombinant; tags: N-terminal GST; dsDNA, one strand shown
# [1] = target: T1, ELK1 (Homo sapiens, UniProt P19419 1-428)
# T1 sequence: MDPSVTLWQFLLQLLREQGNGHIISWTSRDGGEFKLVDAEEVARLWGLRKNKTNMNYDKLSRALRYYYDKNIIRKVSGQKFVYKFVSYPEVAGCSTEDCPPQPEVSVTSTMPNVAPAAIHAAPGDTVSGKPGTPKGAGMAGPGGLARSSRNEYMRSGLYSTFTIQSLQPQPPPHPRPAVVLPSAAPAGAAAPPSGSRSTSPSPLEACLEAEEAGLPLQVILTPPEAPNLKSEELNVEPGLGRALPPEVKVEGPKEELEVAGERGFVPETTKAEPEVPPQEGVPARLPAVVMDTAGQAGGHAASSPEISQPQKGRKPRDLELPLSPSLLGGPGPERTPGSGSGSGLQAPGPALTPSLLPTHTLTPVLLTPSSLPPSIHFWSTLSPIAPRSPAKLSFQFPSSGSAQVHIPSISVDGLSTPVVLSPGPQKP
# Outline: (§1)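 A tag-only sample was pooled with DNA-barcoded human transcription factors that had been expressed in yeast as GST fusions and captured on glutathione beads. The pools were incubated for 30 min at room temperature with 200 nmole of a random double-stranded 16-mer DNA library in Tris/NaCl/DTT/glycerol buffer, then washed, crosslinked with 0.1% formaldehyde, proximity-ligated (BsaI/T4 ligase, 1 h, 37 °C), PCR-amplified and sequenced on an Illumina NextSeq500. Binding signal is each hexamer's read frequency for a factor divided by its frequency for the tag-only sample.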
# [2] = target: T2, GABPA (Homo sapiens, UniProt Q06546 1-454)
# T2 sequence: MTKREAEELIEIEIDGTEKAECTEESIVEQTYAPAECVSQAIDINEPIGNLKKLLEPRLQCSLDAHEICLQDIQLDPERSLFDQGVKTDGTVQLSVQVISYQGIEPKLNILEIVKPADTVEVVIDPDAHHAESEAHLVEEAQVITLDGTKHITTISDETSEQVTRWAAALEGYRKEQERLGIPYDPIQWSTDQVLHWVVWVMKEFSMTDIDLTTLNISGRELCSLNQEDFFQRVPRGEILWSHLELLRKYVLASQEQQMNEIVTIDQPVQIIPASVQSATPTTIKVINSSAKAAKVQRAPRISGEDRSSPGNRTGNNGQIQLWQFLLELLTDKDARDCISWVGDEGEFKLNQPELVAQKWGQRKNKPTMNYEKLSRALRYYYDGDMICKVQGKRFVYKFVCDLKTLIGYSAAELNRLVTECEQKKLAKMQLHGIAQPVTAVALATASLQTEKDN
# Outline: as §1
# [3] = target: T3, ERG (Homo sapiens, UniProt P11308 1-479)
# T3 sequence: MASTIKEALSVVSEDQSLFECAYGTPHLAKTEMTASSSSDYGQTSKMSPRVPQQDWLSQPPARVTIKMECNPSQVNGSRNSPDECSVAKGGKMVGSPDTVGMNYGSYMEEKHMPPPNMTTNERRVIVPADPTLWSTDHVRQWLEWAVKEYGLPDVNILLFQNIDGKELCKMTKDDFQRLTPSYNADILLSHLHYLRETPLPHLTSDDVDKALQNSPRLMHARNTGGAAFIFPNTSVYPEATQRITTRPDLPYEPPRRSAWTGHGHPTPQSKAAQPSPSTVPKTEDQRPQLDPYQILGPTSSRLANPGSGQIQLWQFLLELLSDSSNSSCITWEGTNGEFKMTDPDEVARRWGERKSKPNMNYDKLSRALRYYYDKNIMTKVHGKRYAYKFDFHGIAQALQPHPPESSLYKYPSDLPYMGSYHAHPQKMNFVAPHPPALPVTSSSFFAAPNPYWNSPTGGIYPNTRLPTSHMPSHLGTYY
# Outline: as §1
# [4] = target: ELF1 (Homo sapiens, UniProt P32519 1-619)
# Outline: as §1
# [5] = target: T4, EHF (Homo sapiens, UniProt Q9NZC4 1-300)
# T4 sequence: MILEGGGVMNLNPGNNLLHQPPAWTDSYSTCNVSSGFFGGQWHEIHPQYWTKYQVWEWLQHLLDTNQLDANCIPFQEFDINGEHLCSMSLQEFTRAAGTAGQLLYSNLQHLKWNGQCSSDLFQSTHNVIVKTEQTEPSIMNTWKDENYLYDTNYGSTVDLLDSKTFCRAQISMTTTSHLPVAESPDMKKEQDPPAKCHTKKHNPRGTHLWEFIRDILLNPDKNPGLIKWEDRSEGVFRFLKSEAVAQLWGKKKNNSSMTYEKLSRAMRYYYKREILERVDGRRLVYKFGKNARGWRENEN
# Outline: as §1
# [6] = target: SPIB (Homo sapiens, UniProt Q01892 1-262)
# Outline: as §1
# [7] = target: T5, FEV (Homo sapiens, UniProt Q99581 1-238)
# T5 sequence: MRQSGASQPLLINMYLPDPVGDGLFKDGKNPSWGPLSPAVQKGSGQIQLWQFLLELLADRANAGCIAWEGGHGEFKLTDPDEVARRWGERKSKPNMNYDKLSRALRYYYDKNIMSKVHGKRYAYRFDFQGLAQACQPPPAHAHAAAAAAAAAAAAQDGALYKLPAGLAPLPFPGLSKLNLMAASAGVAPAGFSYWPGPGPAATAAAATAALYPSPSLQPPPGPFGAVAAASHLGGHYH
# Outline: as §1
# [8] = target: ETV5 (Homo sapiens, UniProt P41161 1-510)
# Outline: as §1
# [9] = target: ELF4 (Homo sapiens, UniProt Q99607 1-663)
# Outline: as §1
# [10] = target: T6, ELK4 (Homo sapiens, UniProt P28324-2 1-405)
# T6 sequence: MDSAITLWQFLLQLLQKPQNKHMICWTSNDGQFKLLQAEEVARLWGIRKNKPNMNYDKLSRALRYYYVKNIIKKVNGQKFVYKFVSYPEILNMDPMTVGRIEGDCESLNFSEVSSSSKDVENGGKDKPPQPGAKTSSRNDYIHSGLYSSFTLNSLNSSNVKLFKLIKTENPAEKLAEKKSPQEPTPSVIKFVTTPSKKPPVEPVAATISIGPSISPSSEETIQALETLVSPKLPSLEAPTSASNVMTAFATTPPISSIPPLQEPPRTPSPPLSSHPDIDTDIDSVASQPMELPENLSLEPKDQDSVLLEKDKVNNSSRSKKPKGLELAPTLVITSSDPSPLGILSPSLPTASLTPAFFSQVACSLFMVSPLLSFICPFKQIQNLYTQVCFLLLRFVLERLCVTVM
# Outline: as §1
# [11] = target: T7, ETV2 (Homo sapiens, UniProt O00321 1-342)
# T7 sequence: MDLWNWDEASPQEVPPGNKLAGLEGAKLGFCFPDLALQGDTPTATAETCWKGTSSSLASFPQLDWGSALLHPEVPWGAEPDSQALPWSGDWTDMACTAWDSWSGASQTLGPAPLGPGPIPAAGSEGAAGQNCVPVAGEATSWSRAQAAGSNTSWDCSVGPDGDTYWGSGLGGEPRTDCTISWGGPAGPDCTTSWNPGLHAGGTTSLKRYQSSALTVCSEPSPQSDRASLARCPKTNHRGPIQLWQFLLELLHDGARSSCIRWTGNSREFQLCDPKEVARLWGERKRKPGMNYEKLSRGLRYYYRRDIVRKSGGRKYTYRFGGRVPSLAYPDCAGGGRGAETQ
# Outline: as §1
# [12] = target: T8, ELF3 (Homo sapiens, UniProt P78545 1-371)
# T8 sequence: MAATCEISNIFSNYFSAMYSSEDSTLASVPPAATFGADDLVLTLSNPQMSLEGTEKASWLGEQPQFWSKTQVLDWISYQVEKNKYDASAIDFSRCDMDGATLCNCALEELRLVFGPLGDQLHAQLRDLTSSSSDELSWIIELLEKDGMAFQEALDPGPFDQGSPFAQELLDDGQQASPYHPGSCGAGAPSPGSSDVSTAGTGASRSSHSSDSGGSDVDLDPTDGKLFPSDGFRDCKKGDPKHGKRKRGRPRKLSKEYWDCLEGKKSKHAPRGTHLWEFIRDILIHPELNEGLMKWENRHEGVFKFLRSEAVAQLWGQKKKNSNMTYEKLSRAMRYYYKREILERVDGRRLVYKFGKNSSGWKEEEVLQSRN
# Outline: as §1
# [13] = target: ETV1 (Homo sapiens, UniProt P50549 1-477)
# Outline: as §1
# [14] = target: T9, ERF (Homo sapiens, UniProt P50548 1-548)
# T9 sequence: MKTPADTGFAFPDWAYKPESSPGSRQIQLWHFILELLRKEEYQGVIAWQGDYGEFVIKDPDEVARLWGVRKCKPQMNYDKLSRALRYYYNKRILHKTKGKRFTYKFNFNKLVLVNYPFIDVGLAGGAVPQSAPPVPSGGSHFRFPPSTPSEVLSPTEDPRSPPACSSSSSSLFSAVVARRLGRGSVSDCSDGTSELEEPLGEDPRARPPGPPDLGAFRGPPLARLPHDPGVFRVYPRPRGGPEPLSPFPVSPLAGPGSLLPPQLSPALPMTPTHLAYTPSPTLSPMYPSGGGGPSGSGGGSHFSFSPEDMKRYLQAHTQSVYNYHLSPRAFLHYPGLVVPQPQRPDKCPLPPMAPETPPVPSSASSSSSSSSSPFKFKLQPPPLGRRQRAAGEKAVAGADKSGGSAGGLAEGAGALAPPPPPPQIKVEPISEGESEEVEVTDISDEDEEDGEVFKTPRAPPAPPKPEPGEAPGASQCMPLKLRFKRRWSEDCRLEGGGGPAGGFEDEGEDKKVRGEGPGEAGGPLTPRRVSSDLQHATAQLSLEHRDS
# Outline: as §1
# [15] = target: T10, ETV3L (Homo sapiens, UniProt Q6ZN32 1-361)
# T10 sequence: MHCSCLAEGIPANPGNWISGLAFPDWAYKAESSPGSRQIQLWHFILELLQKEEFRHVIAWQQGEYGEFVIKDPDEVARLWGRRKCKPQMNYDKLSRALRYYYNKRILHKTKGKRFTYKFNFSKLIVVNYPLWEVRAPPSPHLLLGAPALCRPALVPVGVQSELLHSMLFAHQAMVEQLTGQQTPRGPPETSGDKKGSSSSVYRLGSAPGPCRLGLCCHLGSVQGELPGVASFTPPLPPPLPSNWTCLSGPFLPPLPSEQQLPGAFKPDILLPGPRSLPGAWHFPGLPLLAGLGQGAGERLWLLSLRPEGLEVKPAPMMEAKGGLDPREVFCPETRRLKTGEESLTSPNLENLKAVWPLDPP
# Outline: as §1
# [16] = target: T11, ETS2 (Homo sapiens, UniProt P15036 1-469)
# T11 sequence: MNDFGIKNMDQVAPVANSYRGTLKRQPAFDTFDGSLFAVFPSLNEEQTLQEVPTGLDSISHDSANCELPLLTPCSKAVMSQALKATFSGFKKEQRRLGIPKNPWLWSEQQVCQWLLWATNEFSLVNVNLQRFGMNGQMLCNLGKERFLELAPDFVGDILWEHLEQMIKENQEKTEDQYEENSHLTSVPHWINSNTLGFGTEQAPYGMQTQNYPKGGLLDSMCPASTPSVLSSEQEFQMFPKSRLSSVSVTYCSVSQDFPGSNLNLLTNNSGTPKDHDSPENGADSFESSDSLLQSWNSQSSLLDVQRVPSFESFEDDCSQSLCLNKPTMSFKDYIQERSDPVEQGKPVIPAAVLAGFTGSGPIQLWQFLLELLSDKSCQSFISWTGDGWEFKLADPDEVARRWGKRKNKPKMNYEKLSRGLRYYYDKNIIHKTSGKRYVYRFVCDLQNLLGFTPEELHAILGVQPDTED
# Outline: as §1
# [17] = target: T12, SPDEF (Homo sapiens, UniProt O95238 1-335)
# T12 sequence: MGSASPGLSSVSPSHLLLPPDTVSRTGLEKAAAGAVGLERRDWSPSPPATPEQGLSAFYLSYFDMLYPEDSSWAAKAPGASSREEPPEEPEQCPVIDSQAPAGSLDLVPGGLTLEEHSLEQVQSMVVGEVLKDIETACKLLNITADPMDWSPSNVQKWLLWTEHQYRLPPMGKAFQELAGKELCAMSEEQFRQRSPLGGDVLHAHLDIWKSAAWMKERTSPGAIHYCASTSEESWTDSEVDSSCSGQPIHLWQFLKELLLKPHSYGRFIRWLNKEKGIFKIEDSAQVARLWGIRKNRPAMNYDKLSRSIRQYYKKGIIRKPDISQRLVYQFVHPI
# Outline: as §1
# [18] = target: T13, ETV3 (Homo sapiens, UniProt P41162-2 1-143)
# T13 sequence: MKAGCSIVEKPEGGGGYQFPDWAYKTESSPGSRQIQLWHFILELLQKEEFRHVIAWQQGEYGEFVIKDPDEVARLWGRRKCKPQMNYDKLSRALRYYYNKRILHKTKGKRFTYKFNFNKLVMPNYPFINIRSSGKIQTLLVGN
# Outline: as §1
# [19] = target: ETV6 (Homo sapiens, UniProt P41212 1-452)
# Outline: as §1
# Sequence of ETV1 (P50549 whole entry): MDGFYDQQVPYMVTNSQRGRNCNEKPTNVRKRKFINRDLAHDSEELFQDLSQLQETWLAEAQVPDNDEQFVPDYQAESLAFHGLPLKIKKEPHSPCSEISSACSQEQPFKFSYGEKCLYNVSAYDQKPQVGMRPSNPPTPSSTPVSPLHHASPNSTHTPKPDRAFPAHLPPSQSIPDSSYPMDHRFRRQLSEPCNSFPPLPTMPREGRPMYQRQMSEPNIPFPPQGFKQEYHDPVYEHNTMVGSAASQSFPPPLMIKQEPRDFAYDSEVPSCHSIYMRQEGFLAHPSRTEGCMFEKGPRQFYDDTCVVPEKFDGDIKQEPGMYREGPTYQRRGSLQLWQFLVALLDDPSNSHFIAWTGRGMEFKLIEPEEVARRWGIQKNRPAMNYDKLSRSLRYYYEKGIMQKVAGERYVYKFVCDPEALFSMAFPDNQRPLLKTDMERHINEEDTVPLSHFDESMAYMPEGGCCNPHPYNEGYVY
# Sequence of ELF4 (Q99607 whole entry): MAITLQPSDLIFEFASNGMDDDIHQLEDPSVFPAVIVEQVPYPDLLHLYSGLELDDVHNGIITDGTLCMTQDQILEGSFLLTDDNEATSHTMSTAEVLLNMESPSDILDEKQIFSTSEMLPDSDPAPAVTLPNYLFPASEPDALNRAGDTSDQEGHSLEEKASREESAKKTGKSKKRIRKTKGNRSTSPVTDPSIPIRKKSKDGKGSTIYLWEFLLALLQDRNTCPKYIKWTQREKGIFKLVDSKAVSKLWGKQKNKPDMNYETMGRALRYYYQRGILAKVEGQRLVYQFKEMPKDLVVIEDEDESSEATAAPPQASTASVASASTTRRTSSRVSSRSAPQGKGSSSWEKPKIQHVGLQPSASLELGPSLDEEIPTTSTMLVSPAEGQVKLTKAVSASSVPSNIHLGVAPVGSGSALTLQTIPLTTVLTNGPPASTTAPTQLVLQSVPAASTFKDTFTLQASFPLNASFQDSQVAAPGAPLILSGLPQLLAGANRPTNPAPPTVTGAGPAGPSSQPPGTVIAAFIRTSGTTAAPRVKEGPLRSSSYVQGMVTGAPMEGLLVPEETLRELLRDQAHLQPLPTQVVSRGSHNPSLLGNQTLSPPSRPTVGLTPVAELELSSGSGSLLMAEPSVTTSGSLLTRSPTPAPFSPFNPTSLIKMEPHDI
# Sequence of SPIB (Q01892 whole entry): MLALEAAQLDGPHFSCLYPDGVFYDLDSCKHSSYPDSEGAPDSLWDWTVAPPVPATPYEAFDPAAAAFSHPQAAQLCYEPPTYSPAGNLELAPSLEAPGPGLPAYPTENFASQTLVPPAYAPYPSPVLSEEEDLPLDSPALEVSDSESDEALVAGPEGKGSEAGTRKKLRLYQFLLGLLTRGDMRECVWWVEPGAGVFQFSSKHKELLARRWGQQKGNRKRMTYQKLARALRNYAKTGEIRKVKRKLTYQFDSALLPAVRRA
# Sequence of ETV6 (P41212 whole entry): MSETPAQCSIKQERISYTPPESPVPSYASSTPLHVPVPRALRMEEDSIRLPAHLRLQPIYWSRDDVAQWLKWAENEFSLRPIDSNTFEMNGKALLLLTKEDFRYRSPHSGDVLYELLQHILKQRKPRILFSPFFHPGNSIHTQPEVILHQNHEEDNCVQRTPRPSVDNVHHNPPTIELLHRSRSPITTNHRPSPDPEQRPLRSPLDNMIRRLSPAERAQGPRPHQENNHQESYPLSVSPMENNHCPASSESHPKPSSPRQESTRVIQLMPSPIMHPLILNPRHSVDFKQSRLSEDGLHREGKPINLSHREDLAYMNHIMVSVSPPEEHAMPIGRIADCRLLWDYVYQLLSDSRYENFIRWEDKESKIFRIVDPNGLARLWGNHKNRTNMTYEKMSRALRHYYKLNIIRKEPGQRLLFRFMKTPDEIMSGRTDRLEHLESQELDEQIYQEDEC
# Sequence of ELF1 (P32519 whole entry): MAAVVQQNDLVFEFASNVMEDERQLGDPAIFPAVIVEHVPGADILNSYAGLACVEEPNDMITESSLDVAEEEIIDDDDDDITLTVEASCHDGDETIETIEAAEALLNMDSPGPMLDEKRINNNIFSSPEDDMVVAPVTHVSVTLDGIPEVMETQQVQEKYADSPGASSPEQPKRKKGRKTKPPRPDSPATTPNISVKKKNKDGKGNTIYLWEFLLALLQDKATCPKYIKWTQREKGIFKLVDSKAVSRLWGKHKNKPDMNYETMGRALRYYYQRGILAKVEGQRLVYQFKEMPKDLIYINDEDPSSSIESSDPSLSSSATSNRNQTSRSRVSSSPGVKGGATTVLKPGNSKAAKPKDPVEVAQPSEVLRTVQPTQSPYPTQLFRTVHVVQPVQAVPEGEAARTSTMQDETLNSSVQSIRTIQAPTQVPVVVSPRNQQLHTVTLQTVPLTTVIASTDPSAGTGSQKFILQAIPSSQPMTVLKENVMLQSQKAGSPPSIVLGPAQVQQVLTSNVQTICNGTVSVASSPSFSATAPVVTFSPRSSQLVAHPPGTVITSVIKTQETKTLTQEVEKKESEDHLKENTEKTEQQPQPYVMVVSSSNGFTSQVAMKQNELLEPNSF
# Sequence of ETV5 (P41161 whole entry): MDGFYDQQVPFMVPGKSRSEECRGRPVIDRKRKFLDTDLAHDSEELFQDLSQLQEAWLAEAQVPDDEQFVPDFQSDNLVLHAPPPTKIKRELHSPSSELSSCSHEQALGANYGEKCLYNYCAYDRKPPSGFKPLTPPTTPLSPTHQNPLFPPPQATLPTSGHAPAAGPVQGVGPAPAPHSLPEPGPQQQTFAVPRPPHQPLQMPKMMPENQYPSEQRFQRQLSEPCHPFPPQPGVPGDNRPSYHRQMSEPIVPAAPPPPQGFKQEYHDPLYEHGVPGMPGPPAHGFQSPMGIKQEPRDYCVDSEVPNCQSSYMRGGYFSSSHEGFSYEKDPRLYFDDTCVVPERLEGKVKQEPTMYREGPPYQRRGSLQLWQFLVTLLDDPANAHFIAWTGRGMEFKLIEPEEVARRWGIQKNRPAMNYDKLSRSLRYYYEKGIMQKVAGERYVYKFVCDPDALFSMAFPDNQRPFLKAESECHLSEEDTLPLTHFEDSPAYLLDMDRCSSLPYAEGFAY
sequence,measurement,setting,value
ATGCAG,binding signal,[1],"1.04 fold enrichment (6-mer frequency, TF over GST control)"
same,binding signal,[2],"1.14 fold enrichment (6-mer frequency, TF over GST control)"
same,binding signal,[3],"1.09 fold enrichment (6-mer frequency, TF over GST control)"
same,binding signal,[4],"1.03 fold enrichment (6-mer frequency, TF over GST control)"
same,binding signal,[5],"1.08 fold enrichment (6-mer frequency, TF over GST control)"
same,binding signal,[6],"1.22 fold enrichment (6-mer frequency, TF over GST control)"
same,binding signal,[7],"1.11 fold enrichment (6-mer frequency, TF over GST control)"
same,binding signal,[8],"1.05 fold enrichment (6-mer frequency, TF over GST control)"
same,binding signal,[9],"1.05 fold enrichment (6-mer frequency, TF over GST control)"
same,binding signal,[10],"1.15 fold enrichment (6-mer frequency, TF over GST control)"
same,binding signal,[11],"1.1 fold enrichment (6-mer frequency, TF over GST control)"
same,binding signal,[12],"1.05 fold enrichment (6-mer frequency, TF over GST control)"
same,binding signal,[13],"1.1 fold enrichment (6-mer frequency, TF over GST control)"
same,binding signal,[14],"1.22 fold enrichment (6-mer frequency, TF over GST control)"
same,binding signal,[15],"1.08 fold enrichment (6-mer frequency, TF over GST control)"
same,binding signal,[16],"1.11 fold enrichment (6-mer frequency, TF over GST control)"
same,binding signal,[17],"1.05 fold enrichment (6-mer frequency, TF over GST control)"
same,binding signal,[18],"1.06 fold enrichment (6-mer frequency, TF over GST control)"
same,binding signal,[19],"1.06 fold enrichment (6-mer frequency, TF over GST control)"
